High-throughput results as filed in PubChem.
CXXC DNA block = qHTS Fluorescence Polarization Assay for Inhibitors of MLL CXXC domain - DNA interaction. Histone-lysine N-methyltransferase 2A (Homo sapiens), Q03164. MLL-CXXC / FITC-HOXA9 DNA fluorescence polarization. Potency, µM (titrated, usually from 115 µM), for inactives: top-dose activity change, negative = inhibition, usual class: inhibitors. actives 0.037% (n = 290,000). AID 2662, 2010; active = well fitted inhibition curve with a large enough effect in the polarisation, with a control signal flat, not every such curve was filed as active; inconclusive = small, poorly fitted or top-dose-only effect, or effect the other way, or a change in a side signal; inactive = no such curve, though single readings can be large or run the other way; the % refers to the polarisation; also: potency is read from the fitted curve at half-maximal effect
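Purified MLL-CXXC (added from a 7 uM solution) was preincubated 5 min at ambient with pinned compounds in 50 mM Tris-HCl pH 7.5, 50 mM NaCl, 1 mM DTT, 0.05% BSA. Fluorescein-labeled HOX-A9 DNA (50 nM solution) followed, 30 min, then polarization read.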
Menin-MLL FL inh = qHTS Assay for Inhibitors Targeting the Menin-MLL Interaction in MLL Related Leukemias: Competition With Fluorescein Labeled MLL-derived Peptide. FP activity change, % at 61.4 µM. Fluorescence polarization, fluorescein-MLL peptide displacement from menin. 290,000 tested, under 10 active. AID 1766, 2009; active = well fitted curve in the direction sought with a large enough effect in the polarisation, not every such curve was filed as active; inconclusive = small, poorly fitted or top-dose-only effect, or effect the other way, or a change in a side signal; inactive = no such curve, though single readings can be large or run the other way; the % refers to the polarisation; also: % of control where 0% means no effect
Menin MLL FP TR = qHTS Assay for Inhibitors Targeting the Menin-MLL Interaction in MLL Related Leukemias: Competition With Texas Red Labeled MLL-derived Mutant Peptide | Menin + Texas Red MLL mutant peptide, fluorescence polarization | actives 0.23% (n = 270,000) | Potency, µM (top dose mostly 61.6 µM), inactives show at the highest dose FP activity change, negative = inhibition, hits mostly inhibitors | AID 1768, 2009; active = well fitted inhibition curve with a large enough effect in the polarisation, with a control signal flat, not every such curve was filed as active; inconclusive = small, poorly fitted or top-dose-only effect, or effect the other way, or a change in a side signal; inactive = no such curve, though single readings can be large or run the other way; the % refers to the polarisation; also: potency is read from the fitted curve at half-maximal effect; % of control where 0% means no effect
Tb PFK block = qHTS Assay to Find Inhibitors of T. brucei phosphofructokinase. ATP-dependent 6-phosphofructokinase (Trypanosoma brucei brucei), O15648. T. brucei PFK, ADP-Glo luminescence. Potency, µM (highest dose often 57.5 µM), for the others: top-dose activity, negative = inhibition, usual class: inhibitors. actives 0.17% (n = 330,000). AID 485367, 2010;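 also: potency is read from the fitted curve at half-maximal effect; 0% = uninhibited 1x PFK enzyme wells and -100% = no-enzyme wells; nearly all actives have a fitted effect of over 60% in size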
Target sequence (O15648 whole entry, looked up): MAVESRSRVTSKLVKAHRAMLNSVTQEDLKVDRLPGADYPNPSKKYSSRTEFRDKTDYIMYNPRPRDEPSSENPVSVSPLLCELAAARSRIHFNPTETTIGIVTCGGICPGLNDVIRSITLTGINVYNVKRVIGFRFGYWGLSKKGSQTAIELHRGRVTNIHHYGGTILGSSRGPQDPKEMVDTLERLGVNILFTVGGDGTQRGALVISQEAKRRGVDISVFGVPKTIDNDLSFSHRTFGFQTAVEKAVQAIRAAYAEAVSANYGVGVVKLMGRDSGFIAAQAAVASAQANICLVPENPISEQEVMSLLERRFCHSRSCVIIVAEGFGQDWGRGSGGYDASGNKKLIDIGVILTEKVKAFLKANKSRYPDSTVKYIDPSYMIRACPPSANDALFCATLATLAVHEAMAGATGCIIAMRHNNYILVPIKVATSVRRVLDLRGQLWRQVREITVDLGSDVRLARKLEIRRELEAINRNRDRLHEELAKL
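ADP-Glo luminescence quantified ADP after 45 min at room temperature, with 1.25 nM T. brucei PFK, 0.1 mM ATP and 0.5 mM fructose-6-phosphate in pH 8.0 TEA buffer. qHTS titrations up to 57 µM; curves classified by quality.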
GoLoco inh red = qHTS Assay for Inhibitors of RGS12 GoLoco Motif Activity (Red Fluorophore); Guanine nucleotide-binding protein G(i) subunit alpha-1 (Homo sapiens), P63096; Gai1:RGS12 GoLoco peptide FP, rhodamine, 10 min; Potency, µM (highest dose often 61.6 µM), for inactives: top-dose activity, negative = inhibition, most hits filed as inhibitors; actives 0.44% (n = 230,000); AID 880, 2007; active = well fitted inhibition curve with a large enough effect, not every such curve was filed as active; inactive = no such curve, though single readings can be large or run the other way; also: potency is read from the fitted curve at half-maximal effect; % is scaled to controls: 0 for no effect and ±100 for the full control effect; nearly all actives have a fitted effect of over 30% in size
MLL CXXC Fl = qHTS Fluorescence Polarization (FP) Assay for Inhibitors of MLL CXXC domain - DNA interaction: Fluorescein FP. Potency, µM (highest dose often 345 µM), without a hit: top-dose activity change, negative = inhibition, hits mostly inhibitors. shares compounds with CXXC DNA block. MLL CXXC-DNA binding, fluorescein FP. AID 624160, 2012. actives 70% (n = 200); also: potency is read from the fitted curve at half-maximal effect; nearly all actives have a fitted effect of over 80% in size
MLL CXXC TxRed = qHTS Fluorescence Polarization (FP) Assay for Inhibitors of MLL CXXC domain - DNA interaction: Texas Red FP; shares compounds with CXXC DNA block; MLL CXXC-DNA binding, Texas Red fluorescence polarization; Potency, µM (doses to about 345 µM), inactives show at the highest dose activity change, negative = inhibition, actives largely listed as inhibitors; actives 40% (n = 200); also: potency is read from the fitted curve at half-maximal effect; % is scaled to controls: 0 for no effect and ±100 for the full control effect; nearly all actives have a fitted effect of over 75% in size
MLL CXXC TRF = qHTS Fluorescence Polarization (FP) Assay for Inhibitors of MLL CXXC domain - DNA interaction: HTRF Assay; shares compounds with CXXC DNA block; MLL CXXC-DNA binding, HTRF, biochemical; Potency, µM (highest dose often 172 µM), inactives show at the highest dose activity change, negative = inhibition, usual class: inhibitors; actives 30% (n = 210); AID 624162, 2012; also: % is scaled to controls: 0 for no effect and ±100 for the full control effect; nearly all actives have a fitted effect of over 80% in size
Numbers without * were called inactive; ? = inconclusive; / = no result given; [ ] = dose if it differs, or a comment. An excerpt weighted towards active compounds, which were near 0.43% of everything screened. Unless noted, calls follow the shape of the dose curve; as a rule, active = well fitted curve in the direction sought with a large enough effect; inconclusive = small, poorly fitted or top-dose-only effect, or another doubt; inactive = no such curve, though single readings can be large; an effect the other way counts as inactive or inconclusive.

SMILES	CXXC DNA block	Menin-MLL FL inh	Menin MLL FP TR	Tb PFK block	GoLoco inh red	MLL CXXC Fl	MLL CXXC TxRed	MLL CXXC TRF
CC(/C=C1\NC(=S)NC1=O)=C\c1ccccc1	44.7µM*	3.8	-29.5%	-19.1%	1.7%	0.126µM*	?	52.6%
CC[C@@H]1O[C@]2(C=C[C@@H]1C)C[C@H]1C[C@H](CC=C(C)[C@@H](O[C@@H]3C[C@H](OC)[C@H](O[C@@H]4C[C@H](OC)[C@H](O)[C@H](C)O4)[C@H](C)O3)[C@@H](C)C=CC=C3CO[C@@H]4[C@@H](O)C(C)=C[C@@H](C(=O)O1)[C@]34O)O2	/	1.7[24.8 µM]	?	/	12.7%[21.6 µM]	/	/	/
CN(C)CCOc1nc(-c2ccccc2)nc2c1oc1ccccc12	35.5µM*	3.3	-10.7%	6.3%	-2.0%	126µM*	?	-8.8%
Cn1cc(SCC(=O)Nc2ccc3c(c2)OCO3)c2ccccc21	-4.3%	0.0	11.6%	-8.7%	7.8%	/	/	/
C[N+](C)(C)CCCCCC[N+](C)(C)C	11.0%	1.5	34.9%	/	7.8%	/	/	/
CC(=O)c1c(O)cc(O)cc1CC(=O)O	?	/	/	3.2%	3.2%	142µM*	-0.4%	2.3%
O=C1C2C(c3ccccc3)CC=CC2[C@H](c2ccc(C(F)(F)F)cc2)N1Cc1ccccc1 (some centres not stated)	?	-0.9	/	-1.8%	6.1%	22.5µM*	36.3%	195.3%
N#C/C(=C\c1cccs1)C(=O)c1ccccc1Cl	22.4µM*	6.1	/	?	40.8%	17.9µM*	71.1µM*	?
CCc1ccc(S(=O)(=O)/N=C2\C=C(Nc3ccc(C(=O)O)cc3)C(=O)c3ccccc32)cc1	12.6µM*	-13.2	?	-2.8%	/	40µM*	?	157.7%
O=C1NC(=S)N/C1=C/c1cccc2ccccc12	6.4%	9.6	?	-7.6%	/	/	/	/
CCOC(=O)NCCOc1ccc(Oc2ccccc2)cc1	/	-11.3	-15.6%	/	/	/	/	/
CN1CCN(C(=O)COc2ccc3ccccc3c2)CC1	-3.1%	-3.0	-2.7%	-1.1%	/	/	/	/
CCCCOC(=O)CSc1nc(N)c(C#N)c(-c2ccc(OCC)cc2)c1C#N	3.0%	7.7	?	-5.4%	-9.7%	/	/	/
COC(=O)c1ccccc1NC1=C/C(=N\S(=O)(=O)c2cccs2)c2ccccc2C1=O	-22.5%	0.7	?	2.1%	-18.6%	/	/	/
CCOC(=O)C(C(=O)OCC)c1cc(Br)c2noc3c2c1C(=O)c1ccccc1-3	31.6µM*	?	?	-10.1%[0.46 µM]	-20.7%	10µM*	40µM*	?
C=CCN1c2ccccc2[C@]23C[C@@H](C(=O)OC)N(S(=O)(=O)c4ccc(C#N)cc4)C2=NC(C(=O)OC)=C(C(=O)OC)[C@H]13	/	-4.6[11.7 µM]	-13.5%[11.7 µM]	/	0.1%[14.2 µM]	/	/	/
Nc1c(N=Nc2ccc(-c3ccc(N=Nc4cc(S(=O)(=O)O)c5ccccc5c4N)cc3)cc2)cc(S(=O)(=O)O)c2ccccc12	35.5µM*	?	?	/	238.4%	22.5µM*	25.2µM*	9.68µM*
CSc1nc(C)cc(C)c1C#N	1.7%	5.6	17.5%	0.7%	9.6%	/	/	/
CCCCC[C@H](O)/C=C/C=C\C/C=C\C/C=C\CCCC(=O)O	/	0.5	2.2%	/	1.0%	/	/	/
NS(=O)(=O)c1ccc(NC(=O)c2c(Cl)cccc2Cl)cc1	?	4.1	3.0%	-2.6%	7.5%	?	?	-7.4%
C[C@]12CC[C@@H](O)C[C@@H]1CC[C@@H]1[C@@H]2CC[C@]2(C)C=CC[C@@H]12	/	/	/	/	3.5%	/	/	/
NS(=O)(=O)c1ccc(NC(=O)c2c(F)cccc2Cl)cc1	-1.9%	1.7	/	4.2%	6.5%	/	/	/
COc1ccc2c(c1)[N+](=O)C(/C(C)=N/NC(N)=S)=C(C)[N+]2=O	/	/	/	/	5.0%[14.2 µM]	/	/	/
CCc1ccccc1NC(=O)NNS(=O)(=O)c1cc(C)ccc1C	14.1µM*	0.4	-1.2%	3.0%	/	?	-24.2%	0.0%
CC1=NN(c2ccc(Br)cc2)C(=O)/C1=C/c1ccc(-c2ccccc2C(=O)O)o1	?	1.9	?	-5.7%	/	113µM*	89.5µM*	50.5%
SMILES	CXXC DNA block	Menin-MLL FL inh	Menin MLL FP TR	Tb PFK block	GoLoco inh red	MLL CXXC Fl	MLL CXXC TxRed	MLL CXXC TRF
O=C(O)C1=CC(=C(c2ccc(O)c(C(=O)O)c2)c2ccc(O)c(C(=O)O)c2)C=CC1=O	10µM*	7.0	96.4%	?	2.82µM*	12.6µM*	17.9µM*	2.43µM*
CCOc1ccccc1-c1nnc2n1N=C(c1ccc(OC)cc1)CS2	/	0.2	-17.6%	/	/	/	/	/
CC(C)(C)C(=O)/C(C#N)=C/c1cccs1	-8.4%	0.8	/	3.9%	17.6%	/	/	/
COc1ccc(OCC(=O)Nc2nccs2)cc1	4.0%	-4.6	-2.3%	-14.4%	3.6%	/	/	/
COc1cccc(/C=C2/C(=O)NN(c3ccc(Br)cc3)C2=O)c1O	?	-0.9	?	-0.3%	/	100µM*	?	-4.8%
O=c1[nH]c(O)c(/C=C2\C=NN=C2c2ccccc2)c(=O)[nH]1	?	5.7	3.4%	10.8%	4.4%	4.7%	126µM*	48.5µM*
C=CCOC(=O)C(=O)/C=C/c1csc2ccccc12	?	?	?	23.9%	13.7%	5.6%	?	-12.5%
COc1ccccc1NC(=O)CCn1cnc2ccccc2c1=O	/	/	/	-17.1%	/	/	/	/
CC(=O)Nc1ccc2cc3ccc(NC(C)=O)cc3nc2c1	39.8µM*	?	/	-7.6%	2.5%	113µM*	?	-12.3%
COC(=O)c1ccccc1NC1=C/C(=N\S(=O)(=O)c2ccc(C(=O)O)cc2)c2ccccc2C1=O	15.8µM*	/	/	-0.6%	/	5.03µM*	142µM*	-72.3%
